IL1B secr inh: qHTS for Inhibitors of Inflammasome Signaling: IL-1-beta AlphaLISA Primary Screen. activity change, % at 57.5 µM. 360,000 tested, 4.7% active. AID 743279, 2014. THP-1 LPS/ATP IL-1B secretion, AlphaLISA, 16 h; hits give low values; in the data active means activity change below about -50%; inconclusive means mostly about -30% to -49%
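Secreted IL-1B measured by AlphaLISA bead assay after 16 h compound exposure of THP-1 cells; compounds (final up to 57.5 uM) added 1 h before LPS (250 ng/mL) and ATP (1.25 mM) stimulation; lower signal means less secretion.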
ELG1 DNA repair: qHTS screen for small molecules that inhibit ELG1-dependent DNA repair in human embryonic kidney (HEK293T) cells expressing luciferase-tagged ELG1; HEK293T ELG1-luciferase reporter, luminescence, 16 h; DNA damage induced by 5-fluorouridine; Potency, µM (doses to about 46.1 µM), without a hit: at the top dose activity change, negative = inhibition, most hits filed as inhibitors; 330,000 tested, 2.3% active; AID 504467, 2011; further: potency means the concentration at half of the fitted maximal effect; nearly all actives have a fitted effect of over 55% in size
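In this reporter screen, reduction of luminescence relative to DMSO vehicle indicated activity. Compounds and 5-fluorouridine were added together to 2,000 cells per well, incubated for 16 hr at 37 °C, then developed with ONE-Glo.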
HT1080 IDH1KD tx: qHTS for induction of synthetic lethality in tumor cells producing 2HG: qHTS for the HT-1080-IDH1KD cell line. HT-1080 IDH1 knockdown viability, ATP luminescence, 48 h. Potency, µM (titrated, usually from 46.1 µM), without a hit: at the highest dose activity, negative = toxicity, usual class: cytotoxic. 360,000 tested, 2% active. AID 686971, 2013;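 further: potency means the concentration at half of the fitted maximal effect; 0% = DMSO wells and -100% = cell-free medium wells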
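Luminescent ATP read-out (CellTiter-Glo, 10 min at room temperature) after 48 h compound exposure at 37 °C gave viability of IDH1-knockdown HT-1080 cells. Activity was normalised to DMSO and cell-free wells, then fitted as concentration-response curves.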
TDP1 cell CPT: qHTS for Inhibitors of human tyrosyl-DNA phosphodiesterase 1 (TDP1): qHTS in cells in presence of CPT; 420,000 tested, 12% active; Potency, µM (doses to about 46.2 µM), inactives show top-dose activity change, negative = growth inhibition, usual class: inhibitors; AID 686979, 2013; chicken DT40 Tdp1-/-;hTDP1 cells + 20 nM CPT, ATP luminescence, 48 h; further: potency means the concentration at half of the fitted maximal effect; nearly all actives have a fitted effect of over 55% in size
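Chicken DT40 Tdp1-/- cells complemented with human TDP1, 400 cells/well, exposed to compounds plus 20 nM camptothecin for at least 48 h at 37 C; viability read as ATP content by CellTiter-Glo luminescence.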
TDP1 cell noCPT: qHTS for Inhibitors of human tyrosyl-DNA phosphodiesterase 1 (TDP1): qHTS in cells in absence of CPT | DT40 Tdp1-/- hTDP1 cells, no CPT, ATP luminescence, 48 h | Potency, µM (titrated, usually from 46.2 µM), for the others: top-dose activity change, negative = growth inhibition, hits mostly inhibitors | 420,000 tested, 15% active | AID 686978, 2013; further: potency means the concentration at half of the fitted maximal effect; nearly all actives have a fitted effect of over 55% in size
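Growth kinetics read by CellTiter-Glo luminescence after ≥48 hr at 37 °C. Cells: DT40 Tdp1-/- stably carrying human TDP1, 400 per well, compound exposure in the absence of CPT (DMSO vehicle).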
HT1080-NT tox: qHTS for induction of synthetic lethality in tumor cells producing 2HG: qHTS for the HT-1080-NT fibrosarcoma cell line; HT-1080-NT fibrosarcoma viability, CellTiter-Glo ATP luminescence, 48 h; Potency, µM (doses to about 46.1 µM), for inactives: top-dose activity, negative = less viability, actives largely listed as cytotoxic; 360,000 tested, 1.6% active;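 further: NT is the 2HG producing partner of a matched IDH1 knockdown line; potency means the concentration at half of the fitted maximal effect; 0% = DMSO-treated cells and -100% = media-only wells without cells; nearly all actives have a fitted effect of over 55% in size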
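A 48-hour cytotoxicity screen used HT-1080-NT cells plated 2 hours before compound delivery. ATP-based CellTiter-Glo luminescence measured viability, normalized to DMSO and no-cell controls.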
* hit, by the source's call; i = inactive; ? = inconclusive; / = no result shown. Shown are actives, neighbours in structure and some others; about 19% of the full set was active somewhere. Unless noted, the call rests on the fitted dose curve; in most records, active means well fitted curve in the direction sought with a large enough effect; inconclusive means small, poorly fitted or top-dose-only effect, or another doubt; inactive means no such curve, though single readings can be large; an effect the other way counts as inactive or inconclusive. Unless noted, on the % scale 0 is the no-effect control and ±100 the full control effect.

SMILES | IL1B secr inh | ELG1 DNA repair | HT1080 IDH1KD tx | TDP1 cell CPT | TDP1 cell noCPT | HT1080-NT tox
O=C(Nc1ccccc1Cl)c1ccccc1Oc1ccc(C(F)(F)F)cc1[N+](=O)[O-] | 15 | -3% | ? | 23µM* | 18µM* | ?
COc1cccc(/C=N/Nc2ccccc2C(=O)O)c1O | -2 | ? | 0% | -8% | -1% | -2%
CN(C)c1ccc2c(=O)c3ccccc3oc2n1 | 15 | / | -29% | -31% | ? | -15%
Cc1ccc(NC2CCCN(C(=O)CCc3scnc3C)C2)cc1C (stereo unspecified) | i | -12% | -8% | ? | -27% | -9%
CCC1CN(C(=O)Nc2cccc(OC)c2)c2ccccc2O1 (stereo unspecified) | / | / | / | ? | 23µM* | /
Cc1cccc(C)c1NC(=O)CN(C1CCCCC1)S(C)(=O)=O | 0 | -4% | 16% | -7% | -14% | -5%
CC(=O)c1c(C(C)=O)c(C)n(-c2cccc([N+](=O)[O-])c2)c1C | -5 | 4% | -4% | 0% | 0% | -6%
O=C(NCc1ccccc1Cl)C(=O)NCC(c1cccs1)S(=O)(=O)c1cccs1 (stereo unspecified) | / | / | / | ? | 18µM* | /
Cc1ccccc1OCC(=O)Nc1ccccc1NC(=O)c1ccco1 | 31 | 0% | 4% | 7% | -29% | 4%
COCCN(C(=O)c1cccc(-n2cnnn2)c1)c1c(N)n(CC(C)C)c(=O)[nH]c1=O | 10 | 11% | 17% | -18% | -3% | 8%
CCOC(=O)/C(C#N)=C/C=C1\C=Cc2ccccc2N1CC | ? | ? | 0% | 21µM* | 23µM* | 6%
O=C(Nc1nc(-c2cccs2)c(-c2cccs2)s1)C1CCCC1 | 0 | -24% | -18% | 16µM* | 15µM* | -1%
Cc1ccc(S(=O)(=O)N2CCN(c3nc(-c4cccs4)nc4nc[nH]c34)CC2)cc1 | / | / | -9% | ? | ? | -20%
CC(C)COc1cccc(C(=O)N(C)CC(=O)Nc2cccc3ccccc23)c1 | -19 | -24% | -5% | 18µM* | 18µM* | -5%
CC(C)Nc1nc(Nc2ccc(C#N)cc2)c2sccc2n1 | -1 | / | -26% | 15µM* | 26µM* | -1%
COc1ccc(C(O)c2ncc(-c3ccccc3Cl)[nH]2)cc1F (stereo unspecified) | ? | / | -1% | ? | -26% | -1%
COc1cccc(-c2oc3c(c2C#CCCO)C(O)CCC3)c1 (stereo unspecified) | 3 | / | 1% | -8% | -15% | 4%
COc1ccc(/C=C2\SC(=S)N(N3CCOCC3)C2=O)c(OC)c1 | 0 | 10% | 12% | -24% | 16µM* | 7%
CC1(C(=O)NCc2ccccc2)CSCC(=O)N1C1CCN(Cc2ccccc2)CC1 (stereo unspecified) | ? | / | -9% | 18% | -8% | -19%
COCCCNC(=O)c1c[nH]c2ccc(S(=O)(=O)N(C)c3ccccc3C)cc2c1=O | 21 | -13% | 10% | ? | ? | 3%
